# High-throughput results as filed in PubChem.
# Shown are actives, neighbours in structure and some others; about 7.7% of the full set was active somewhere.
# Giardia FBPA inh: qHTS Assay for Inhibitors of Fructose-1,6-bisphosphate Aldolase from Giardia Lamblia | purified Giardia FBPA | Potency, µM (titrated, usually from 59.6 µM), most hits filed as inhibitors | hit rate 0.71% among 290,000; note: nearly all actives have a fitted effect of over 55% in size
# Target sequence (A8B2U2 whole entry, looked up): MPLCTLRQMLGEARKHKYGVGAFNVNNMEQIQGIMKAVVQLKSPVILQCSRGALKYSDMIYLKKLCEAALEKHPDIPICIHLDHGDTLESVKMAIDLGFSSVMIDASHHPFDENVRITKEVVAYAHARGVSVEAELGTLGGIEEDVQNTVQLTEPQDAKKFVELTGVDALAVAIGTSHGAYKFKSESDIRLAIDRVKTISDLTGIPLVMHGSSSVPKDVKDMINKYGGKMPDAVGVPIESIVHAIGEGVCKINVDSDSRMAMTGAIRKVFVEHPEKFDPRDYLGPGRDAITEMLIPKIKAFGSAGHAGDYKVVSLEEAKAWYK
#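 40 nM FBPA preincubated 10 min at RT with compound (up to 57.5 uM final), then substrate plus GAPDH/TPI/NAD/arsenate coupling and diaphorase/resazurin added. Fluorescence read after 20 min at RT, 525/598 nm.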
# FMDV inh: High Throughput Screening for Foot and Mouth Disease Virus Antivirals. FMDV antiviral cell-based qHTS. Potency, µM (doses to about 57.9 µM), most hits filed as inhibitors. hit rate 1.2% among 410,000; calls by dose curve; tested in HEK293T cells; note: read-out not given here; nearly all actives have a fitted effect of over 45% in size
# Sm TGR block: qHTS Assay for the Inhibitors of Schistosoma Mansoni Peroxiredoxins; Schistosoma mansoni thioredoxin glutathione reductase (TGR), Q962Y6; purified TGR, DTNB reduction, TNB absorbance 405 nm; Potency, µM (doses to about 114 µM), most hits filed as inhibitors; hit rate 3% among 360,000; note: nearly all actives have a fitted effect of over 60% in size
#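 Kinetic colorimetric format: TGR-catalysed, NADPH-driven DTNB reduction monitored via TNB absorbance. Enzyme dispensed at 20 nM; compound exposure 15 min at room temperature before reaction start.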
# TbPYK inhibitor: qHTS of Trypanosoma Brucei Inhibitors. hit rate 0.12% among 410,000. AID 624173, 2012. pyruvate kinase (Trypanosoma brucei), Q57TT1. TbPYK enzyme, Kinase-Glo Plus ATP luminescence, 45 min. Potency, µM (top dose mostly 76.8 µM), actives largely listed as inhibitors; note: nearly all actives have a fitted effect of over 50% in size
#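 Luminescent Kinase-Glo Plus end-point after 45 min room-temperature reaction of T. brucei pyruvate kinase started with 130 uM ADP (final). Buffer TEA 50 mM pH 7.2 with KCl, MgCl2, BSA, Tween-20; titration-based qHTS with fitted concentration-effect curves.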
# HCMV antiviral: qHTS Assay for inhibitors of the human cytomegalovirus (HCMV); HFF cells, HCMV-luciferase reporter, 72 h; stronger effect = lower value; activity change, negative = inhibition, % at 57.5 µM; hit rate 4.5% among 410,000; in the data active = activity change below about -60%; inconclusive = no clear call, values can overlap the other calls; inactive = above about -39%
#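 Two-dose cell screen: HFF monolayers treated with compounds and infected with luciferase-expressing HCMV at 1 PFU/cell, 72 h at 37C, then lysed for luciferase measurement.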
# RE007 growth inh: qHTS Assay for Inhibitors of the HIV-1 protein Vpr | Potency, µM (series often up to 92.2 µM), hits mostly inhibitors | hit rate 0.21% among 360,000 | AID 651644, 2012 | S. pombe RE007 Vpr strain, BacTiter-Glo ATP luminescence, 24 h; active = well fitted falling curve with a large enough effect; inconclusive = small, poorly fitted or top-dose-only effect; inactive = no such curve, though single readings can be large or run the other way; note: nearly all actives have a fitted effect of over 50% in size
#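 Fission yeast strain RE007, carrying one chromosomally integrated HIV-1 vpr copy, was seeded at OD 0.01 in PMG+AL medium with 23 nL pinned compound. After 24 h at 30 °C and 99% humidity, viability was read by BacTiter-Glo luminescence.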
# Hits are given with their value; n = inactive; u = inconclusive; x = no result given; [ ] = another dose, or the depositor's remark. Unless noted, calls come from the whole dose curve; as a rule, active = well fitted curve in the direction sought with a large enough effect; inconclusive = small, poorly fitted or top-dose-only effect, or another doubt; inactive = no such curve, though single readings can be large; an effect the other way counts as inactive or inconclusive.
SMILES,Giardia FBPA inh,FMDV inh,Sm TGR block,TbPYK inhibitor,HCMV antiviral,RE007 growth inh
S=C(SCc1nc(-c2ccc(Cl)cc2)no1)N1CCSCC1,x,x,x,x,n,x
O=C(CSc1ccsc1[N+](=O)[O-])Nc1cc(F)ccc1F,n,n,35µM,n,n,n
Cc1ccc(C)c(C2=NNC(=NCc3ccccc3)SC2)c1,n,n,n,u,-66,n
CCN(CC)CCCNC(=O)c1cc2c(-c3ccc(Cl)cc3)nn(C)c2s1,n,n,n,n,x,n
CCOC(=O)c1ccc(NC(=O)c2nn(C)c3c2COc2ccccc2-3)cc1,x,n,n,n,n,x
C[C@]12[C@H](O)CC3C(CC[C@@H]4C[C@@H](O)CC[C@]34C)[C@@]1(O)CC[C@@H]2C1=CC(=O)OC1 (some centres not stated),n,x,x,x,x,x
CC(C)(C)c1ccc(C(=O)Nn2c(CCC(=O)O)ccc2-c2cccs2)cc1,n,n,50µM,n,n,n
Cc1ccccc1C(=O)N1CCC2CC1c1cc(Cl)ccc12 (configuration not stated),x,n,x,n,n,n
C/C(=N\NC(=O)c1ccccc1OCc1ccc(F)cc1)c1ccccn1,x,n,n,n,-101.9,n
CCN(CC)CCNC(=O)c1ccc(NC(=O)C2CCN(c3ncnc4sc(C)c(C)c34)CC2)cc1,x,u,n,n,-71,n
COc1ccc(-n2cc(C(=O)c3cc4ccccc4oc3=O)c(C(C)=O)n2)cc1,n,n,n,n,-67,n
Cc1nnsc1SCC(=O)O,n,n,n,n,-99,n
CCS(=O)(=O)NCCCCc1ccccc1,n,n,n,n,n,n
Oc1ccc(N2CCN(C(=S)NCCc3ccccc3)CC2)cc1,n,n,n,u,-70,n
NC(c1csc(Nc2cnccn2)n1)C1CCCCC1 (configuration not stated),x,n,x,n,-68,n
COc1ccc(C(=O)/C=C/c2ccc(OC)c(Cn3nnc4ccccc43)c2)cc1,n,13µM,n,n,u,n
Cc1sc2ncnc(NCC3CCCO3)c2c1C (configuration not stated),x,28.2µM,n,n,n,n
O=C1Nc2ccccc2Oc2cc(Oc3ccc(Cl)cc3)ccc21,x,n,n,n,n,x
CN(C)S(=O)(=O)c1cccc(NC(=O)COC(=O)/C=C/c2ccc(Br)o2)c1,n,n,7.1µM,n,n,n
Nc1nc(C2CCOCC2)cs1,n,n,n,n,n,n
COC(=O)C1=C(C)N(CC2CC2)C(=NCc2cccc(C(F)(F)F)c2)N[C@H]1c1ccccc1,n,u,n,n,x,n
Cc1ncc(CO)c(/C=N/NC(=O)c2cc3c(s2)CCCC3)c1O,n,n,n,n,-66,n
Cc1cc(C)nc(NC(=O)c2c(F)c(F)c(F)c(C(=O)Nc3cc(C)cc(C)n3)c2F)c1,x,25µM,x,n,n,n
c1ccc2c(c1)Nc1cc3ccccc3cc1S2,u,n,n,n,n,n
COc1ccc(C(=O)c2sc(Nc3ccccc3)nc2N)cc1OC,n,u,u,n,-92,n
SMILES,Giardia FBPA inh,FMDV inh,Sm TGR block,TbPYK inhibitor,HCMV antiviral,RE007 growth inh
Cc1ccc(NN2C(=O)C=C(c3ccc(Cl)cc3)C2=O)cc1,n,40µM,n,n,n,u
CCOc1ccc(-c2cc(C(=O)NCC3CCCO3)c3ccccc3n2)cc1 (configuration not stated),n,n,n,n,n,n
CC(=O)N1CCc2cc(C(=O)CN3CCN(c4cccc(Cl)c4)CC3)ccc21,n,n,25.1µM,n,n,n
Cc1c(C(=O)Nc2ccccc2)c2ccc(C(F)(F)F)cc2n1O,x,u,x,n,-94.6,n
CCOC(=O)CNC(=O)CSc1nnc(-c2ccco2)n1Cc1ccco1,n,n,25µM,u,n,n
Cc1ccc(NC(=O)CSCC(=O)N2CCN(C(=O)c3ccco3)CC2)cc1,x,n,n,n,n,n
Cc1ccc2c(c1)C(=O)OC(C(=O)Nc1ccccc1C(=O)O)C2 (configuration not stated),x,n,n,n,n,x
O=C(c1ccco1)N1CCN(C(=O)C(Cc2ccccc2)NS(=O)(=O)c2cccs2)CC1 (configuration not stated),n[12.9 µM],n,25µM,u,n,n
COc1ccccc1CNC(=O)c1ccc2nc(-c3ccccc3)c(-c3ccccc3)nc2c1,x,u,n,n,n,x
CC(=O)OCCn1c2nc(=O)[nH]c(=O)c-2nc2cc(C)c(C)cc21,u,n,n,n,n,n
Cc1oc2ccc(O)c(CN3CCCC3)c2c1C(=O)Nc1ccc(C(C)C)cc1,x,n,n,n,u,x
Nc1nonc1-n1nnc(C(=O)N/N=C/c2ccccc2)c1CN1CCc2ccccc21,n,n,n,n,n,n
Cc1cccc(C(=O)N2CCc3cc(CNS(=O)(=O)c4cccs4)ccc32)c1,x,u,n,n,-62,x
O=C(COc1cccc(Cl)c1)NCC(c1cccs1)N1CCOCC1 (configuration not stated),x,n,n,n,n,n
COc1ccc(S(=O)(=O)N2CCOC2CNC(=O)C(=O)NCCc2c[nH]c3ccccc23)cc1 (configuration not stated),n,22µM,n,n,n,n
CCOCCCn1c(SCC(=O)Nc2cccc(S(=O)(=O)NC3=NCCCCC3)c2)nc2ccccc2c1=O,n,n,n,n,n,n
Cc1nn(C)cc1CN1CCCC(C(=O)c2ccc(-c3ccccc3)cc2)C1 (configuration not stated),n,u,n,n,-66,n
